# Experimental data: PubChem BioAssay AID504727 (Broad Institute, 2011)
# Calls of active or inactive are those of the source.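 How the source made its calls: active means fitted half-maximal concentration AC50 at or below ten times the highest valid tested dose, with signal falling as DNA is displaced (actives reach about 34 µM in these data); inconclusive means flat fit at moderate signal loss, or poor fit quality; inactive means the rest, including signal rising instead of falling.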
# Experiment: DNA intercalators displacing acridine orange, dose response, artefact control for KSHV LANA DNA-binding inhibitor project, biochemical, fluorescence polarization, cherry-picked samples, set 2 (AID 504727)
# Conditions: AC50: Acridine orange-DNA displacement; series mostly up to 35 µM
row,SMILES,AC50
1,Cn1c(=O)oc2cc(S(=O)(=O)CCC(=O)N3CCN(c4ccccc4F)CC3)ccc21,inactive
2,O=C1c2ccccc2C(=O)N1Cc1ccc2c(c1)OCO2,inactive
3,CCOC(=O)C1CCCN(C(=O)C2c3ccccc3Oc3ccccc32)C1 (stereo not drawn),inactive
4,O=C(O)C(Cc1ccccc1)N1C(=O)/C(=C/C=C/c2ccco2)SC1=S (stereo not drawn),inactive
5,O=C1CCCC2=C1C(c1ccc(O)c(O)c1)Nc1ccc3ncccc3c12 (stereo not drawn),inactive
6,Cc1noc(C)c1CSCC(=O)Nc1nc2c(F)cc(F)cc2s1,inactive
7,S=c1c2c(nc3nc[nH]n13)CCC2,inactive
8,CCOC(=O)C(C)(C)N(Cc1ccccc1C)S(=O)(=O)c1ccc(Cl)c([N+](=O)[O-])c1,inactive
9,C=CCNC(=S)N1CCN(S(=O)(=O)c2ccc(C)cc2)CC1,inactive
10,O=C(O)c1ccc(NS(=O)(=O)c2ccc3c(c2)C2C=CCC2C(c2ccccc2F)N3)cc1 (stereo not drawn),inactive
11,CCCCn1nc(CC(=O)O)c2ccccc2c1=O,inactive
12,CC[C@@]1(O)C(=O)OCc2c1cc1n(c2=O)Cc2cc3c(CN(C)C)c(O)ccc3nc2-1,3.8 µM (active)
13,Cc1nn(Cc2c(F)c(F)c(F)c(F)c2F)c(C)c1NC(=O)c1ccnn1C,inactive
14,Cc1nc2ccccc2n2c(O)c(CC(=O)O)cc12,10.2 µM (active)
15,Cc1cc(C)nc(SCC(=O)N/N=C/c2cc(C)n(-c3ccccc3C)c2C)n1,inactive
16,COc1cccc2c1NC(C(=O)O)C1CC=CC21 (stereo not drawn),inactive
17,COc1ccc(Br)cc1CNC(=O)CCCc1cn(C)c2ccccc12,inactive
18,CCNc1nc(NC(C)C)nc(NS(=O)(=O)c2ccc(N)cc2)n1,inactive
19,Cc1ccc(C(=O)CCC(=O)Nc2ncccc2C)cc1,inactive

row,SMILES,AC50
1,Cn1c(Cl)c(C(=O)Nc2ccc(Cl)cc2)c2ccccc21,inactive
2,Cc1ccc(NC(=O)CN2C(=O)N/C(=C/c3cc(C)n(-c4ccc(C(=O)O)cc4)c3C)C2=O)cc1,inactive
3,CC(C)c1ccc(NC(=O)Cn2c(=O)oc3cccnc32)cc1,inactive
4,COCCN(CCOC)Cc1c(O)ccc2c1O/C(=C\c1ccco1)C2=O,27.5 µM (active)
5,CC(OC(=O)CCN1C(=O)C2CC=CCC2C1=O)C(=O)Nc1ccc(F)cc1 (stereo not drawn),inactive
6,COc1ccc(-c2n[nH]c(=S)n2-c2ccc(C)cc2)cc1,inactive
7,O=C(c1ccc2c(c1)CCN2S(=O)(=O)c1ccccc1)N1CCN(c2ccc(F)cc2)CC1,inactive
8,COc1ccccc1C(=O)NCC(=O)OCC(=O)N(CC(C)C)c1c(N)n(Cc2ccccc2)c(=O)[nH]c1=O,inactive
9,COc1ccc(CNC(=O)C2CCC(CNC(=O)[C@@H]3Cc4ccccc4CN3)CC2)cc1 (stereo partly drawn),inactive
10,NC(=O)C1=NOC(CNc2ncc(C(F)(F)F)cc2Cl)C1 (stereo not drawn),inactive
11,Cc1cccc(C)c1NC(=O)CSc1nnc(-c2ccco2)c(-c2ccco2)n1,inactive
12,CCOC(=O)c1sc(NC(=O)CSC(=S)N2CCN(C)CC2)nc1C,inactive
13,CC(=O)N(C(C)=O)N1C(=O)c2cccc3c(N4CCOCC4)ccc(c23)C1=O,inactive
14,O=C1C=CC2=C3c4cc(O)c(O)cc4CC3(O)COC2=C1O (stereo not drawn),inactive
15,CC(C)(C)OC(=O)C[C@@H]1C/C=C\C[C@H](CC(=O)N(CCO)Cc2ccccc2)C(=O)N[C@@H](c2ccccc2)COC1=O,inactive
16,CCN(CC)c1ccc2cc(S(=O)(=O)c3ccc(Cl)cc3)c(=O)oc2c1,6.87 µM (active)
17,COc1ccc(NC(=O)CO/N=C2/CCCc3nonc32)c(OC)c1,inactive
18,O=C(Nc1ccc2c(c1)OCO2)N1CCCc2ccccc21,inactive
19,CNc1c2cccc(C)c2nc2c(C(=O)NCCN(C)C)cccc12,6.16 µM (active)
